Experimental findings from PubChem BioAssay AID2284134 (EPA ToxCast) are described below.

Activity calls are given as the source filed them. How the source made its calls: active means hit-call score of the fitted dose curve at least 0.9, where 1 is the maximum; inactive means score below 0.9.

Sequence of human PKD2 (PRKD2) CAMK Kinase, PRKD2 (gene 25865) (Q9BZL6 whole entry, looked up): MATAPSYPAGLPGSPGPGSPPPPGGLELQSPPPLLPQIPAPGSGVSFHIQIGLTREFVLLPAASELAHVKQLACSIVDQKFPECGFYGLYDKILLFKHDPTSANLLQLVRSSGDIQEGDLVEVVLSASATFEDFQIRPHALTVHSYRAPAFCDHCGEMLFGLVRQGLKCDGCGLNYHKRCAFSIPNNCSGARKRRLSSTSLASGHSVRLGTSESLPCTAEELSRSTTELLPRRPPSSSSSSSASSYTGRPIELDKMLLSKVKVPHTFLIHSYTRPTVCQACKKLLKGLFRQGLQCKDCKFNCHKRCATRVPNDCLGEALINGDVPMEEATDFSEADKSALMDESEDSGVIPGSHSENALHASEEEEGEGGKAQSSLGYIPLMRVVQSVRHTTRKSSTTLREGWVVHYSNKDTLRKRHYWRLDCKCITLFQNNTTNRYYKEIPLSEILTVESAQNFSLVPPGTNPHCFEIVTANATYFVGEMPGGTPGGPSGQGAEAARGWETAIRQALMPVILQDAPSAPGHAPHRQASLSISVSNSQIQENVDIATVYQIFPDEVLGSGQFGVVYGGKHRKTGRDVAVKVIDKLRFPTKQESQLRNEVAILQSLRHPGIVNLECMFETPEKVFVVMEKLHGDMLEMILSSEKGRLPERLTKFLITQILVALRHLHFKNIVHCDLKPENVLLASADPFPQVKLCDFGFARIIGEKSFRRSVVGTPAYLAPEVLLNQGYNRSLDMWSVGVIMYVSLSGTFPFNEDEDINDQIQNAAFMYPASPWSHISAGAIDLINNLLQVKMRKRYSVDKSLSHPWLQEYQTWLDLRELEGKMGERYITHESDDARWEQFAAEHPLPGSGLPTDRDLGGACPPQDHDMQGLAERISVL

This assay concerns the target human PKD2 (PRKD2) CAMK Kinase, PRKD2 (gene 25865) (UniProt Q9BZL6). The experiment in a line: ERF_KP_ENZ_hPKD2: Eurofins (ERF) Enzymatic Radiometric [10 uM ATP] KinaseProfiler LeadHunter Assay for human PKD2 (PRKD2) CAMK Kinase. On the procedure:
ERF_KP_ENZ_hPKD2 is a biochemical, single-readout assay that uses extracted gene-proteins in a cell-free assay. Measurements were taken 0.66 hour after chemical dosing in a 96-well plate. See PKD2 Human Protein Ser/Thr Kinase Enzymatic Radiometric Assay [10 uM ATP], KinaseProfiler.ERF_KP_ENZ_hPKD2 is an assay component calculated from the ERF_KP_ENZ_hPKD2 assay. It is designed to measure enzyme activity using a type of enzyme reporter as detected by scintillation counting with radiometry technology.Data from the assay component ERF_KP_ENZ_hPKD2 was analyzed at the assay endpoint, ERF_KP_ENZ_hPKD2, in the positive analysis fitting direction relative to DMSO as the negative control and baseline of activity. Using a type of enzyme reporter, loss-of-signal activity can be used to understand changes in enzymatic activity as they relate to gene PRKD2. To generalize the intended target to other relatable targets, this assay endpoint is annotated to the kinase intended target family, where the subfamily is serine/threonine kinase.
PKD2 (h) is incubated with 20 mM HEPES pH 7.4, 0.03% Triton X-100, 30 uM […], 10 mM MgAcetate and [gamma-33P]-ATP (specific activity and concentration as required). The reaction is initiated by the addition of the Mg/ATP mix. After incubation for 40 minutes at room temperature, the reaction is stopped by the addition of phosphoric acid to a concentration of 0.5%. […]
Consider `O=C(/C=C/c1ccc(O)cc1)CC(=O)/C=C/c1ccc(O)cc1`, for which the AC50 was 0.3 nM (active).

As a reminder, the AC50 is the concentration at which the activity in the assay is half-maximal.
